Laboratory results: PubChem BioAssay AID686978 (National Center for Advancing Translational Sciences (NCATS), 2013)
In all, about 420,000 compounds went through this assay and about 64,000 (15%) were called active. Inconclusive results (about 27%) are left out. Only a sample is shown. A number with no mark means an inactive call. Calls follow the shape of the dose curve; as a rule, active = well fitted inhibition curve with a large enough effect; inconclusive = small, poorly fitted or top-dose-only effect; inactive = flat fitted curve, though single readings scatter.

Assay: qHTS for Inhibitors of human tyrosyl-DNA phosphodiesterase 1 (TDP1): qHTS in cells in absence of CPT; also: nearly all actives have a fitted effect of over 55% in size
Conditions: DT40 Tdp1-/- hTDP1 cells, no CPT, ATP luminescence, 48 h; activity change, negative = growth inhibition: at 46.2 µM (top of the series)
Description: Human tyrosyl-DNA phosphodiesterase 1 (TDP1) is a novel repair gene, and we propose to use it as a new target for anticancer drug development. TDP1 is not an essential protein, but under treatment with topoisomerase I poison (camptothecin: CPT), TDP1 works as a critical factor for cell survival. To directly identify novel TDP1 inhibitors active in a cellular environment, we have knocked-out the Tdp1 gene in chicken DT40 cells (Tdp1-/-) and generated a complemented counterpart cells that contains a stable transfection of the human TDP1 gene (Tdp1-/-;hTDP1 cells). For the primary screen, Tdp1-/-;hTDP1 cells will be exposed to small molecules in the presence or absence of CPT, and their growth kinetics will be evaluated after 48 hours by measuring ATP activity. […] The hit compounds will then be evaluated in the presence or absence of CPT using Tdp1-/- cells. […] In tertiary assays, biochemical gel-based assays will be used to assess whether the hit compounds specifically target TDP1.
To this end, we have screened this cell line against the MLSMR in two primary screens. In one screen we add CPT and in the other we screen in the absence of CPT; this AID represents the screen where CPT was absent.
NIH Chemical Genomics Center [NCGC]
NIH Molecular Libraries Probe Centers Network [MLPCN]
Assay Submitter (PI): Yves Pommier, NCI
DT40-hTDP1 cells without 20 nM Camptothecin (add 20 microL of DMSO in 1 L of cell culture medium) were dispensed at 400 cells/5microL/well in tissue culture treated 1536-well white wall/solid bottom assay plates (Greiner Bio-One North America, NC, U.S.A.) using a Multidrop Combi 8 channel dispenser (Thermo Fisher, Waltham, MA, USA). 23 nL compounds and controls were transferred using the pin tool (Kalypsys, San Diego, CA, USA) to the assay plates. The assay plates were then incubated at 37 masculineC for a minimum 48 hr. Three microL of Cell Titer Glo solution was added to the plates and incubated at RT in dark for 30 min. Luminescence was read using ViewLux (Perkin Elmer) with 1 sec exposure slow speed, high gain and 2x binning.
% is scaled to controls: 0 for no effect and ±100 for the full control effect; potency is read from the fitted curve at half-maximal effect.

Going from `O=C(CN1C(=O)NC2(CCCCCC2)C1=O)NCc1cccs1` to `COC(=O)CCC(=O)N1CCCC(CO)(Cc2ccccc2)C1` (stereo not drawn), the “activity change, negative = growth inhibition” value falls from 0.121% to -38.2%.

Compared with `CN=C1SC(C(=O)O)CC(=O)N1C` (stereo not drawn), `CC1CN(C(=S)Nc2ccc(S(N)(=O)=O)cc2)CC(C)O1` (stereo not drawn) is higher in “activity change, negative = growth inhibition” value: 1.26% for the first, 11% for the second.

Going from `COc1ccc(C(=O)n2nc(C)c(Br)c2C)cc1OC` to `COc1ccc(COC(=O)c2n[nH]c3ccccc23)cc1F`, the “activity change, negative = growth inhibition” value falls from -0.43% to -1.31%.

Going from `COc1ccc(CC(=O)n2nc(-c3cccnc3)nc2N)cc1` to `CCOC(=O)CNC(=O)CSc1ccc2nnc(-c3cccnc3)n2n1`, the “activity change, negative = growth inhibition” value falls from 1.94% to -1.35%.

Going from `Oc1ccc(Cl)c2c1CCC2` to `CC[N+]1(CC)CC2=Cc3ccccc3CC2C1` (stereo not drawn), the “activity change, negative = growth inhibition” value rises from -27% to -19.9%.

First: CN(CCOc1ccccc1)C(=O)c1cc(COc2c(F)cccc2F)on1
Second: Cc1ccc(OCc2cc(C(=O)N(C)CCc3ccccc3)no2)cc1C
The “activity change, negative = growth inhibition” value of the first is lower: -24.9% for the first, -19% for the second.

First: Cn1c(SCc2c(F)cccc2Cl)nnc1-c1cnccn1
Second: CCOc1cc(CN2CCCC(CO)(Cc3ccc(F)cc3F)C2)ccc1OC (stereo not drawn)
The “activity change, negative = growth inhibition” value of the first is higher: -18.6% for the first, -19.8% for the second.

First: Cc1cc([N+](=O)[O-])c(NC2CCCCC2)c([N+](=O)[O-])c1
Second: Cc1ccc(CS(=O)(=O)CCC(=O)NC2CC2)cc1
The “activity change, negative = growth inhibition” value of the first is lower: -10.4% for the first, -0.142% for the second.

Compared with `CCCCN(CC)C(=O)c1ccc2c(c1)OCO2`, `CCOC(=O)NCc1ccc2c(c1)OCO2` is higher in “activity change, negative = growth inhibition” value: -22.7% for the first, -1.31% for the second.

Compared with `Nc1ncnc2c1ncn2[C@@H]1O[C@H](C(=O)N2CCCN(Cc3ccccc3F)CC2)[C@@H](O)[C@H]1O`, `O=C(NC1CCC(O)CC1)c1ccccc1OCc1ccc(F)cc1` (stereo not drawn) is higher in “activity change, negative = growth inhibition” value: -25.2% for the first, 9.54% for the second.

Going from `O=C(c1ccncc1)c1ccc([N+](=O)[O-])cc1` to `O=C(Nn1cnnc1)c1ccc([N+](=O)[O-])cc1`, the “activity change, negative = growth inhibition” value rises from -16.7% to -4.36%.

Compared with `CCOC(=O)CSc1nnc(-c2ccc([N+](=O)[O-])cc2)o1`, `COc1ccccc1C(=O)Nn1cnnc1` is higher in “activity change, negative = growth inhibition” value: -10.3% for the first, 3.96% for the second.

First: COc1ccccc1C(=O)NNC(=O)c1ccc(NC(=O)c2ccccc2)cc1
Second: O=C(Nc1ccccc1)c1ccccc1OCc1ccccc1
The “activity change, negative = growth inhibition” value of the first is higher: -8.31% for the first, -23.2% for the second.

For `COc1ccc(C(=O)n2nc(-c3ccc(C)cc3)nc2N)cc1OC`, the Potency was 10.3 µM (active).
For `CN(Cc1cccnc1)C(=O)c1cc(COc2ccc3ncccc3c2)on1`, the Potency was 8.2 µM (active).
For `COCCN(Cc1cc2cc3c(cc2nc1Cl)OCO3)C(=O)c1cccc(C)c1`, the Potency was 16.4 µM (active).
For `COc1cccc(CC2(CO)CCCN(Cc3nc(-c4cccs4)oc3C)C2)c1` (stereo not drawn), the Potency was 20.6 µM (active).
With `O=C(Cn1c[n+](CC(=O)c2ccc([N+](=O)[O-])cc2)cn1)c1ccc([N+](=O)[O-])cc1` the Potency was 20.6 µM (active).
With `COc1ccccc1C(=O)c1ccccc1C(=O)c1ccccc1` the Potency was 18.4 µM (active).
In the case of `CC(=O)c1ccccc1OCc1ccc(C(=O)c2ccccc2)cc1`, the Potency is reported as 16.4 µM (active).
